Experiment [1] addresses Lysosomal acid glucosylceramidase (Homo sapiens) (UniProt P04062). Kind of experiment: Glucocerebrosidase-p2 (AID 348; in the data active = potency below about 10 µM; note: potency is the fitted concentration of half-maximal effect). The following applies: purified GBA, blue fluorogenic substrate, 40 min. The essentials:
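Normal human glucocerebrosidase (0.2 nM) with blue fluorogenic substrate (80 uM final) in citrate/phosphate pH 5.9 with 10mM sodium taurocholate, 0.01% tween-20; 40 min RT, NaOH/glycine stop; fluorescence Ex 365/Em 440; AC50 from a titration from 0.6 nM upwards.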

Experiment [2] is described as follows: AP1 Signaling Pathway (AID 357; active = well fitted curve in either direction with a large enough effect, not every such curve was filed as active;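 note: ME-180 reporter cells stimulated with EGF at its EC50 level; % is set by controls: 0 for no effect and ±100 for the full control effect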). The conditions noted are these: ME-180 AP-1-bla reporter, EGF-induced, beta-lactamase ratio, 5 h. The method, boiled down:
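AP-1-bla ME-180 cells, Opti-MEM + 0.5% dialyzed FBS, plated overnight 37 °C. Cpd titration + EC50 EGF, 5 h 37 °C. CCF4 2.5 h RT; ex 405, em 460/530 ratio → %activity, AC50.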

Experiment [3] can be described thus: NFAT Signaling Pathway (AID 444; active = well fitted curve in either direction with a large enough effect, not every such curve was filed as active;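 note: carbachol stimulus at about its EC50 of 1 µM final; % is set by controls: 0 for no effect and ±100 for the full control effect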). The conditions noted are these: Jurkat NFAT-bla M1, carbachol, beta-lactamase ratio, 5 h. The essentials:
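Read-out: CCF4 FRET ratio (460 nm/530 nm) after 1 h RT dye loading, used for %activity and AC50 from titration series. Cells: Jurkat NFAT-β-lactamase/M1 line, treated with compound plus 1 uM carbachol for 5 h, 37 °C.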

The nature of experiment [4]: Stat Signaling Pathway (AID 446; active = well fitted curve in either direction with a large enough effect, not every such curve was filed as active;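 note: ME-180 cervical cancer cells given 40 pM IL-6 alongside compound; SIE-controlled beta-lactamase reporter measured as 460/530 nm FRET emission ratio; % is set by controls: 0 for no effect and ±100 for the full control effect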). The conditions noted are these: ME-180 (cervical carcinoma) SIE beta-lactamase reporter, IL-6 stimulated, 5 h. The method, boiled down: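 Emission at 460 and 530 nm (excitation 405 nm) reports SIE-controlled beta-lactamase in ME-180 cells. Cells received compound with 40 pM IL-6 for 5 hrs at 37 C; data scaled between 300 pM IL-6 and 125 nM JAK-inhibitor controls.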

The target in experiment [5] is Glucocorticoid receptor (Homo sapiens) (UniProt P04150). Kind of experiment: GR-GFP Redistribution (AID 450;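 active = compounds whose dose series gives a full or clear partial fitted curve of increased nuclear translocation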; note: potency is the fitted concentration of half-maximal effect). The conditions noted are these: U2OS GR-GFP nuclear translocation, laser cytometry, 2 h.
Sequence of Glucocorticoid receptor (Homo sapiens) (P04150 whole entry, looked up): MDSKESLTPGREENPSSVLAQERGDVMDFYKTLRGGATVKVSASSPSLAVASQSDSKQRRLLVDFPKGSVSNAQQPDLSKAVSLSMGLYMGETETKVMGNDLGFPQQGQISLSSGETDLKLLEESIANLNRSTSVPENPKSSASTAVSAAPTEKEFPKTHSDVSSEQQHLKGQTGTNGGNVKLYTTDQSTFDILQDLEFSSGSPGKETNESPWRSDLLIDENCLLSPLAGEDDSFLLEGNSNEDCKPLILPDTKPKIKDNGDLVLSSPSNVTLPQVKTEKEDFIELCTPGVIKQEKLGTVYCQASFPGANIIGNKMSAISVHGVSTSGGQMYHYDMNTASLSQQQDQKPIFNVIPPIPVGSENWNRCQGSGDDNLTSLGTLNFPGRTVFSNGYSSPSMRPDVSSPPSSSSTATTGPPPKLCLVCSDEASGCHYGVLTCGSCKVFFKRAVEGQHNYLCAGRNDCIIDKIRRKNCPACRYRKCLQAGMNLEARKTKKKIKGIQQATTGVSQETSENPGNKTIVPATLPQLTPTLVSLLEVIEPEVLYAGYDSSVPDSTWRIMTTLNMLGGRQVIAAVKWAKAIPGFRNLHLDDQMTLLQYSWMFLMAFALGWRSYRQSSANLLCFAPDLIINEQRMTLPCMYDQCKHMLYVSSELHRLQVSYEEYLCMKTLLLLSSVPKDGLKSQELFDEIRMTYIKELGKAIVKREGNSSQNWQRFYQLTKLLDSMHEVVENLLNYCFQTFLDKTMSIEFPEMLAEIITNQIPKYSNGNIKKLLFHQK
The target is the same in experiment [6]. In words: GR-EFC Redistribution (AID 451; calls by dose curve; note: potency is the fitted concentration of half-maximal effect). The following applies: CHO-K1 GR-EFC translocation, beta-gal luminescence, 2 h. The method, boiled down:
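Translocation of GR-ED fusion to nuclear EA restores b-gal, read by luminescence after 1 h room-temperature detection. Engineered CHO-K1 biosensor cells, 1,000/well, exposed 2 h at 37 C to titrations up to 46 uM final.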

Experiment [7] concerns the target Mitogen-activated protein kinase 10 (Mus musculus) (UniProt Q61831). Kind of experiment: JNK3 AlphaScreen Assay (AID 530; active = well fitted curve in either direction with a large enough effect, not every such curve was filed as active;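 note: kinase came from lysate of stimulated human HepG2 cells; signal reports phosphorylation of biotinylated GST-cJun 1-79 at Ser73 with 10 µM ATP; % is set by controls: 0 for no effect and ±100 for the full control effect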). The conditions noted are these: JNK3 lysate, c-Jun phosphorylation; series mostly up to 57.1 µM. The essentials:
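qHTS titrations with 15 min compound pre-incubation before adding ATP (10 uM final). Read-out: AlphaScreen of Ser73-phosphorylated biotin-GST-cJun using HepG2 lysate JNK3 activated by IL-1β and TNFα.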
On the technique in general: Alpha assays give light when donor and acceptor beads are brought close together.

In experiment [8] the target is 3',5'-cyclic-AMP phosphodiesterase 4B (Homo sapiens) (UniProt Q07343). In words: qHTS Assay for Inhibitors of PDE-IV (AID 607; active = well fitted activation curve with a large enough effect in the main read-out, with a control signal flat, not every such curve was filed as active; note: % of control where 0% means no effect). The conditions noted are these: HEK293 ACTOne CNG channel cells, membrane potential fluorescence; series mostly up to 22.9 µM. The essentials: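 The readout is membrane depolarisation from a cAMP-sensing CNG channel, detected with a potential dye at ex 535/em 590. Cells were HEK293-derived (endogenous PDE-IV) at 1000 cells/well, titrated up to 22.9 uM final.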
Sequence of 3',5'-cyclic-AMP phosphodiesterase 4B (Homo sapiens) (Q07343 whole entry, looked up): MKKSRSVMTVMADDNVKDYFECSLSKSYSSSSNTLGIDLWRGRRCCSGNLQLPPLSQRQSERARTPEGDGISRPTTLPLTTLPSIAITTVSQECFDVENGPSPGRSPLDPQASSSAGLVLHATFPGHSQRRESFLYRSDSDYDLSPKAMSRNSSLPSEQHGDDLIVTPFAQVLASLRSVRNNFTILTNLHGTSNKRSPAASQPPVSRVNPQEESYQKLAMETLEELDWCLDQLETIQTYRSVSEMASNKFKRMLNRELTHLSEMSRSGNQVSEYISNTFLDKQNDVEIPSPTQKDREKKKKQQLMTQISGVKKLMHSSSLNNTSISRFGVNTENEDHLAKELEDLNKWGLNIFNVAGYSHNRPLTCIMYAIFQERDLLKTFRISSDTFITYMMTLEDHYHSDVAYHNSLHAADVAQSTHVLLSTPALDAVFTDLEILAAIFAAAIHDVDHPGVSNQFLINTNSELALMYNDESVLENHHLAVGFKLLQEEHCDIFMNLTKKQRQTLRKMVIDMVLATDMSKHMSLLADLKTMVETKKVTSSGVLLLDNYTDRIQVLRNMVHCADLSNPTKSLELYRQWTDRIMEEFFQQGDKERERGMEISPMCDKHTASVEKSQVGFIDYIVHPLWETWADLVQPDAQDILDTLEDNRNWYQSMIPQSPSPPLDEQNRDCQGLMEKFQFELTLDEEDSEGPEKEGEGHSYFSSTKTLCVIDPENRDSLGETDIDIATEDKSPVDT
Background: qHTS replaces the single test concentration by a dilution series.

Experiment [9] deals with Guanine nucleotide-binding protein G(i) subunit alpha-1 (Homo sapiens) (UniProt P63096). In words: qHTS Assay for Inhibitors of RGS12 GoLoco Motif Activity (Green Fluorophore) (AID 879).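 Note: 0% = labeled peptide with Gαi1 and full inhibition = labeled peptide alone without protein; negative values mean loss of peptide binding seen as reduced polarization.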 The conditions noted are these: Galphai1/FITC-RGS12 GoLoco peptide, fluorescence polarization; series mostly up to 57.1 µM. The essentials:
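A drop in FITC polarization marked displacement of the FITC-tagged RGS12 GoLoco peptide (10 nM) from Gαi1 (50 nM). Compounds were incubated 10 min at room temperature in Tris pH 7.5 buffer containing 150 mM NaCl, 0.1 mM GDP and 0.05% NP40; unlabeled peptide titration served as control.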

Experiment [10] in a line: qHTS Assay for Identification of Small Molecule Agonists for Thrombopoietin (TPO) Signaling Pathway (AID 917). Note: % is set by controls: 0 for no effect and ±100 for the full control effect. The following applies: TPO signaling pathway reporter cells, agonist qHTS, stimulated with TPO at its EC50; series mostly up to 38.5 µM. The method, boiled down: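 Quantitative HTS for pathway activators: compounds were pin-transferred onto IL-3-starved Ba/F3 cells expressing human TPO receptor, TPO was added at its EC50 (26 pM final), and after 24 hrs at 37 C reporter luciferase was measured.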

The target of experiment [11] is Pyruvate kinase (Leishmania mexicana) (UniProt Q27686). In words: qHTS Validation Assay for Inhibitors of Leishmania Mexicana Pyruvate Kinase (AID 945).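 Note: 0% = DMSO only neutral control wells.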 The conditions noted are these: purified L. mexicana pyruvate kinase, enzyme activity, E451W mutant enzyme; series mostly up to 57.5 µM. The method, boiled down: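 Luminescent ATP detection (PKLight) after a 1 h room-temperature reaction of 0.2 nM LmPYK E451W mutant with 0.5 mM PEP and 0.1 mM ADP at pH 7.2. Activity is normalized to DMSO-only control wells.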
Sequence of Pyruvate kinase (Leishmania mexicana) (Q27686 2-499 E452W): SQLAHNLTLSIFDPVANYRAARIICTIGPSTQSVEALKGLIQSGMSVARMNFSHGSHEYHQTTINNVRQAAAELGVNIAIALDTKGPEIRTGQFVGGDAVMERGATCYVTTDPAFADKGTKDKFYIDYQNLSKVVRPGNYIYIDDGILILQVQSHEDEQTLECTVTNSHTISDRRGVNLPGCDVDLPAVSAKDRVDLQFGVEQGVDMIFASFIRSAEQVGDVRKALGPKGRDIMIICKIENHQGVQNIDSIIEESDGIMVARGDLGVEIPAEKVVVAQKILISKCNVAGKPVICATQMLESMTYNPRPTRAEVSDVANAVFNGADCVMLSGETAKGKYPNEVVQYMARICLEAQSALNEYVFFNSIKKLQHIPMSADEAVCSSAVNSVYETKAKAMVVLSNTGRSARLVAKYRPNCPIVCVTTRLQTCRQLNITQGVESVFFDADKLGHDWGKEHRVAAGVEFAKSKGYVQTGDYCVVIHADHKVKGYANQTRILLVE

Experiment [12] has as its target Alpha-galactosidase A (Homo sapiens) (UniProt P06280). Kind of experiment: Counterscreen for Glucocerebrosidase Inhibitors: qHTS Assay for Human alpha-Galactosidase at pH 4.5 (AID 992). Note: 0% is about no effect. The following applies: purified enzyme, fluorogenic substrate; series mostly up to 76.9 µM. The method, boiled down: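 Fluorogenic 4-MU alpha-D-galactoside (80 uM) hydrolysis, 2 nM enzyme, pH 4.5 citrate buffer + 0.005% Tween-20; 20 min RT; NaOH/glycine pH 10 stop; Ex365/Em440. Compounds titrated 0.7 nM–77 uM; Hill-equation AC50.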
For orientation: The purpose of a counterscreen is to sort out artefacts and off-target activity.

Experiment [13] deals with alpha-glucosidase (Oryza sativa, rice) (UniProt Q653V4). Kind of experiment: Counterscreen for Glucocerebrosidase Inhibitors: qHTS Assay for Rice alpha-Glucosidase at pH 5.0 (AID 997).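 Note: 0% = full activity with enzyme and -100% = basal without enzyme.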 The following applies: rice alpha-glucosidase enzyme activity; series mostly up to 76.9 µM. The method, boiled down: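 Endpoint fluorogenic assay at pH 5.0: compounds (0.7 nM to 77 uM) titrated against 4 nM rice enzyme and 400 uM 4-MU-alpha-glucoside for 20 min at room temperature; NaOH/glycine stop, read ex 365/em 440 nm, Hill-fitted AC50.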

Experiment [14] can be described thus: qHTS Assay for Lipid Storage Modulators (AID 1519; calls by dose curve). The following applies: Drosophila S3 cells, BODIPY lipid droplet/cell ratio, laser cytometry, cells loaded with oleic acid; for activity change, negative = inhibition: at 25.7 µM (top of the series). The essentials:
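Cells seeded at 5,000 per well were treated with compounds over a concentration series and loaded with oleic acid (400 uM, as added). Lipid droplet fluorescence (488 nm excitation, 500-530 nm channel) was read by laser-scanning cytometry and normalized to 20 uM Triacsin C.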

In experiment [15] the target is DNA dC->dU-editing enzyme APOBEC-3G (Homo sapiens) (UniProt Q9HC16). In words: qHTS for inhibitors of Vif-A3G interactions: Validation (AID 588379). Note: 0% is about no effect. The conditions noted are these: Vif-A3G protein interaction assay; series mostly up to 46.1 µM. The method, boiled down: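 Yellow fluorescence (Ex 488, Em 500-530) of Vif-coexpressing HeLa A3G-eYFP cells, scanned by Acumen cytometer, reports blocked A3G degradation. Cells plated at 700/well overnight at 37 deg C before compound addition, then a further overnight compound incubation at 37 deg C.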
Sequence of DNA dC->dU-editing enzyme APOBEC-3G (Homo sapiens) (Q9HC16 whole entry, looked up): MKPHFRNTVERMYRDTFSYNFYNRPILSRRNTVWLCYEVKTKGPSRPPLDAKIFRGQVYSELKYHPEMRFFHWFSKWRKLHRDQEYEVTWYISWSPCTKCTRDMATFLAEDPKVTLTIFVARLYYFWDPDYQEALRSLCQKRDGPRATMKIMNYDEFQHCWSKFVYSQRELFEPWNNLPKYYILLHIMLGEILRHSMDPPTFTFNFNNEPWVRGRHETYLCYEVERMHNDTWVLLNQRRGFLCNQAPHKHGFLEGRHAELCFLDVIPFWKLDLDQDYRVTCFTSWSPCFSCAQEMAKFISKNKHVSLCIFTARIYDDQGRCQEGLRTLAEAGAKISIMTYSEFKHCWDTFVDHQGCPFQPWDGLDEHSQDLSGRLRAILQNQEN

Experiment [16] relates to Zika virus NS2B-NS3 protease. Kind of experiment: Primary screen GU AMC qHTS for Zika virus inhibitors (AID 1347154).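 Note: 0% = no-inhibitor control and -100% = no-enzyme control; nearly all actives have a fitted effect of over 70% in size.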 The following applies: Zika NS2B-NS3 unlinked protease, AMC fluorogenic substrate; series mostly up to 54.1 µM. The essentials:
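Fluorogenic AMC-substrate cleavage by noncovalent NS2B-NS3 protease complex (25 nM, pH 8.0 Tris buffer with Tween 20) followed for 15 minutes at room temperature (~20% conversion). Percent inhibition from ex340/em450 signal change, fitted by 4-parameter Hill equation.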

Experiment [17] is described as follows: Confirmatory qHTS for small molecule stabilizers of the endoplasmic reticulum resident proteome: Secreted ER Calcium Modulated Protein (SERCaMP) assay (AID 1508628). Note: potency is the fitted concentration of half-maximal effect; nearly all actives have a fitted effect of over 40% in size. The conditions noted are these: SERCaMP secreted luciferase ER calcium/proteostasis reporter; series mostly up to 76.3 µM. The essentials: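 Reporter secretion upon ER calcium depletion (100 nM thapsigargin, 4 h, 37C) is measured as medium luminescence with coelenterazine, after 16 h compound pretreatment of SH-SY5Y-GLuc-SERCaMP cells; primary at three concentrations up to 38.3 uM, follow-up at 11 (up to 76.6 uM).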

The target of experiment [18] is Muscarinic acetylcholine receptor M1 (Rattus norvegicus) (UniProt P08482). In words: qHTS Assay for Antagonists of Acetylcholine Muscarinic M1 Receptor: Kinetic Measurement of Intracellular Calcium Response (AID 943). Note: potency is the fitted concentration of half-maximal effect; nearly all actives have a fitted effect of over 75% in size. The conditions noted are these: M1-expressing cells, kinetic intracellular calcium fluorescence; series mostly up to 35.3 µM. The essentials: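 Antagonism measured as reduction of carbachol-evoked (EC80, 100 nM final) calcium flux in rat M1-CHO cells after 10 min compound exposure. Fluo-4 signal read kinetically; ratio of maximal to basal fluorescence.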
Sequence of Muscarinic acetylcholine receptor M1 (Rattus norvegicus) (P08482 whole entry, looked up): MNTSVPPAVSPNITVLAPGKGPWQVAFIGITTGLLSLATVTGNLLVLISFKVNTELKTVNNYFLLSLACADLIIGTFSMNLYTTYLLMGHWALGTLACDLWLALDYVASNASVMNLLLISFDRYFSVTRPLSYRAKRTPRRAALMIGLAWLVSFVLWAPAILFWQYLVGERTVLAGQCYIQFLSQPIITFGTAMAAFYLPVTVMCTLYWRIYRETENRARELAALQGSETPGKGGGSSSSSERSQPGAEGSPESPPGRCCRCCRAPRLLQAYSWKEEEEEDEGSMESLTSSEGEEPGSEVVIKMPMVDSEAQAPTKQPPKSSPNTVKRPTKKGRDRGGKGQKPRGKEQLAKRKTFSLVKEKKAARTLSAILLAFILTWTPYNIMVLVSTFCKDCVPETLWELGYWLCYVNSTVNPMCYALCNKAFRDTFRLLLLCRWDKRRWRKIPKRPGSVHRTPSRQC

Experiment [19] has the same target. In words: qHTS Assay for Antagonists of Acetylcholine Muscarinic M1 Receptor: Measurement of IP-One Response (AID 944). Note: potency is the fitted concentration of half-maximal effect; nearly all actives have a fitted effect of over 75% in size. The following applies: CHO-M1 cells, IP-One HTRF, antagonist mode; series mostly up to 46.1 µM. The method, boiled down: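 IP1 accumulation measured via TR-FRET between d2-IP1 and Eu-cryptate anti-IP1 antibody after carbachol (200 nM, EC80) stimulation for 30 min; rat M1-transfected CHO cells received compound 10 min before agonist.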

For experiment [20], the target named is Ubiquitin carboxyl-terminal hydrolase 1 (Homo sapiens) (UniProt O94782). In words: Inhibitors of USP1/UAF1: Pilot qHTS (AID 504865).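 Note: rhodamine fluorescence freed from ubiquitin-rhodamine substrate followed over time; top concentration of the series differs between compounds; % is set by controls: 0 for no effect and ±100 for the full control effect; nearly all actives have a fitted effect of over 35% in size.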 The conditions noted are these: purified USP1/UAF1, Ub-rhodamine cleavage fluorescence; series mostly up to 114 µM. The method, boiled down: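 Kinetic fluorescence assay: 1nM USP1/UAF1, 15 min compound preincubation, then 150nM Ub-Rho; 480/540 nm.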
Sequence of Ubiquitin carboxyl-terminal hydrolase 1 (Homo sapiens) (O94782 whole entry, looked up): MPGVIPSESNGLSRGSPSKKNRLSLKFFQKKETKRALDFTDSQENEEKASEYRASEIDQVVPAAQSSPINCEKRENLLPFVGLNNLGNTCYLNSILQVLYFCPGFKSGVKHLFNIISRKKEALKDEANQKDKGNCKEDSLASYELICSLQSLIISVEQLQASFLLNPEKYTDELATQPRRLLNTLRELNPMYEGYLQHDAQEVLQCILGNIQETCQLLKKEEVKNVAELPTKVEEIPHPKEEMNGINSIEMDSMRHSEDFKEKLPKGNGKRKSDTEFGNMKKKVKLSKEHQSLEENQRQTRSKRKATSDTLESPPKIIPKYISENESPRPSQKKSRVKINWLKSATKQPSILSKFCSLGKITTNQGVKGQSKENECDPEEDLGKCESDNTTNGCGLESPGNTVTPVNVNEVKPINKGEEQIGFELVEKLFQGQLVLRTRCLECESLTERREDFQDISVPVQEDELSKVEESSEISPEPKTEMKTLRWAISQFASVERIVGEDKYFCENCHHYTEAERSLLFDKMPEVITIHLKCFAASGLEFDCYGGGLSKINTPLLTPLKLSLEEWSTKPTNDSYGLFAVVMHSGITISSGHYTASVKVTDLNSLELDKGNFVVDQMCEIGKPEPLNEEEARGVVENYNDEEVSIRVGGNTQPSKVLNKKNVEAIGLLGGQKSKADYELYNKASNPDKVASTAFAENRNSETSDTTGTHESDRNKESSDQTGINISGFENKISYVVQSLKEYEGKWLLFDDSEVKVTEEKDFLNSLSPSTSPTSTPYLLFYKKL

Experiment [21] is described as follows: Counterscreen qHTS for small molecule stabilizers of the endoplasmic reticulum resident proteome: GLuc-NoTag assay (AID 1508627).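 Note: 0% = thapsigargin alone and -100% = DMSO vehicle control.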 The conditions noted are these: Gaussia luciferase NoTag secretion counterscreen, luminescence, thapsigargin 100 nM for final 4 h; series mostly up to 76.4 µM. The essentials:
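Counterscreen line: SH-SY5Y-GLuc-NoTag cells, treated with compound 19 hr before a 4 hr, 100 nM thapsigargin calcium depletion. Secreted Gaussia luciferase in the medium was measured by luminescence after coelenterazine was added (0.07x final), with cells unlysed.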

The nature of experiment [22]: Cell Viability qHTS for small molecule stabilizers of the endoplasmic reticulum resident proteome (AID 1508629). The conditions noted are these: cell viability counter-screen, 100 nM thapsigargin for final 4 h.
The mark [23] stands for this setting: measured here: cell count channel max response.
Where [24] appears, read: measured here: lipid channel max response.

“And” between values parts separate entries of the source, which are not always exact repeats. Equal values may be shown once. Inconclusive results are not listed. The source made the active and inactive calls. Unless noted, calls come from the whole dose curve; as a rule, active = well fitted curve in the direction sought with a large enough effect; inconclusive = small, poorly fitted or top-dose-only effect, or another doubt; inactive = no such curve, though single readings can be large; an effect the other way counts as inactive or inconclusive.

Sequence of Alpha-galactosidase A (Homo sapiens) (P06280 whole entry, looked up): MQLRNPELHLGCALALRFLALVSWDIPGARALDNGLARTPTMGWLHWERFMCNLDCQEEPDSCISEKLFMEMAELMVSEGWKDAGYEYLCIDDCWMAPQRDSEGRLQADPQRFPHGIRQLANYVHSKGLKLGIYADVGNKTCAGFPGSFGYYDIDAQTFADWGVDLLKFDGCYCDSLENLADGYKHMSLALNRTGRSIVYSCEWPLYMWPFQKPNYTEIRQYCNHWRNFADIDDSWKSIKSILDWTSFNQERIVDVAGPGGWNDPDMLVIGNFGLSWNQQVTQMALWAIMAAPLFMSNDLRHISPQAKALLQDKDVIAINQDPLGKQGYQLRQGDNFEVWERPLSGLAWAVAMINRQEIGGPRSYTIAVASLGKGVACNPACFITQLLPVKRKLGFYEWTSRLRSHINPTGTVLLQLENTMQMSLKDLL
Sequence of Guanine nucleotide-binding protein G(i) subunit alpha-1 (Homo sapiens) (P63096 whole entry, looked up): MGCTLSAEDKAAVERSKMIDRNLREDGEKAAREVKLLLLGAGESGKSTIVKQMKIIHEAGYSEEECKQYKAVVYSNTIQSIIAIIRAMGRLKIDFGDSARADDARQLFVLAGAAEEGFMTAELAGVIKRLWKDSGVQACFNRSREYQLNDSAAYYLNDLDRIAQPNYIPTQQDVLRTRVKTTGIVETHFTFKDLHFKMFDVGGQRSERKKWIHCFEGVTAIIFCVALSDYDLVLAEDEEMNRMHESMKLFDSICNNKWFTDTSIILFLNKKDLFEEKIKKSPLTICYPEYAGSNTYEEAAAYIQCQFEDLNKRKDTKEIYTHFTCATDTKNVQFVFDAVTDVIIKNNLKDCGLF
Sequence of Lysosomal acid glucosylceramidase (Homo sapiens) (P04062 whole entry, looked up): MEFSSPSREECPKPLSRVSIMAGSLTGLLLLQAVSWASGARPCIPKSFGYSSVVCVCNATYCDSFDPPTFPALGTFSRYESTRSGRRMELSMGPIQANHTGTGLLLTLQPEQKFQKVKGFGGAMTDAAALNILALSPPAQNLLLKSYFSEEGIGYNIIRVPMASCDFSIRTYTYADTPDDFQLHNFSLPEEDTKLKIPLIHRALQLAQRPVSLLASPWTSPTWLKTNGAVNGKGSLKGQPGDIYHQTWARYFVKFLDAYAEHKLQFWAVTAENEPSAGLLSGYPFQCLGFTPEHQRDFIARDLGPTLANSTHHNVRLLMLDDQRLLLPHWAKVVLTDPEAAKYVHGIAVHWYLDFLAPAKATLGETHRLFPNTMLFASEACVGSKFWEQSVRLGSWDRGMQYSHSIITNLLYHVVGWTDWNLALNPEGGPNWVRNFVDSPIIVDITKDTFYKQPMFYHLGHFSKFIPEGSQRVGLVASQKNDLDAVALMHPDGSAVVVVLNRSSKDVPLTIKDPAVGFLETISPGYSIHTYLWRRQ

On to `CN(C)C/C=C(\c1ccc(Br)cc1)c1cccnc1`, for which the Potency in [1] is > 11.4 µM (inactive); in [5] it was > 46 µM (inactive) and > 20.6 µM (inactive); in experiment [6], > 46 µM (inactive) and > 20.6 µM (inactive) and > 9.22 µM (inactive); in experiment [17] it was 44.7 µM (active). Also, the activity change, negative = inhibition in experiment [2] (at 7.69 µM (top of the series)) was 5.82% (inactive); in experiment [2] (at 17.2 µM (top of the series)), 4.78% (inactive); in experiment [2] (at 38 µM (top of the series)), 14.9% (inactive); in [3] (at 7.69 µM (top of the series)), -7.27% (inactive); in experiment [3] (at 17.2 µM (top of the series)), -12.7% (inactive); in experiment [14], -2.94% (inactive). Further, the activity, negative = inhibition was 3.29% (inactive) in experiment [4] (at 7.69 µM (top of the series)), 7.82% (inactive) in experiment [4] (at 17.2 µM (top of the series)) and -15.8% (inactive) in experiment [4] (at 38 µM (top of the series)). For the same compound, the Potency entry in [7], in [8], in [10], in experiment [11], in experiment [15] and in [16] was “inactive” throughout. Further, the result in experiment [9], in experiment [12] and in experiment [13] was inactive. Besides, the max response in [14] (setting [23]) was -7.55%; in [14] (setting [24]), -11.6%.

`C[C@@H]([C@H](O)c1ccc(O)cc1)N1CCC(Cc2ccccc2)CC1`: the activity change, negative = inhibition was -4.89% (inactive) in experiment [2] (at 17.2 µM (top of the series)), -7.76% (inactive) in experiment [2] (at 38 µM (top of the series)) and -1.79% (inactive) in [14]. Further, the activity, negative = inhibition in experiment [4] (at 17.2 µM (top of the series)) was 8.14% (inactive). Moreover, the Potency in [5] was > 46 µM (inactive) and > 20.6 µM (inactive); in [6], > 46 µM (inactive) and > 20.6 µM (inactive); in [18], 12.6 µM (active); in experiment [19], 7.94 µM (active). Also, the Potency result in experiment [7], in experiment [11], in experiment [20], in [15], in [16] and in experiment [21] was “inactive” in each case. Also, the compound was classed as inactive in experiment [9], in [12] and in experiment [13]. The max response in [14] (setting [23]) was -1.79%; in [14] (setting [24]) it was -6.29%; in experiment [22] it was -8.82% (inactive).

The record behind these values is PubChem BioAssay (NCATS).
